In the antibiotic and cytotoxicity screens of Wong et al. (2023) one finds cytotoxicity call data, which are given here for 63 molecules.

The campaign covered roughly 39,000 compounds. About 3,300 (8.5%) were called active. The entries come from a sample that favours actives as a whole.

The test deals with HepG2. The experiment in a line: cytotoxicity call (relative viability < 0.9). The following applies: 10 µM.
Regarding `O=C1N[C@@H](Cc2c[nH]c3ccccc23)COC(=O)[C@@H](Cc2ccc(F)cc2)CC=CC[C@@H]1CC(=O)N(CCO)Cc1ccccc1`, the cytotoxicity call was “active”.

Regarding `C[C@@H]1CCCCO[C@H](CN(C)Cc2ccc(Cl)c(Cl)c2)[C@H](C)CN([C@@H](C)CO)C(=O)c2cc(NS(=O)(=O)c3ccccc3)ccc2O1`, the cytotoxicity call was “inactive”.

Turning to `C[C@@H]1CN([C@H](C)CO)C(=O)c2cc(-c3cccc(C(=O)N(C)C)c3)cnc2O[C@H]1CN(C)S(=O)(=O)c1cccc(F)c1`, the cytotoxicity call was “inactive”.

For `COc1ccc(NC(=O)Nc2ccc3c(c2)C(=O)N([C@H](C)CO)C[C@H](C)[C@H](CN(C)Cc2ccc(Cl)c(Cl)c2)O3)cc1`, the cytotoxicity call is “active”.

Regarding `Cc1ccc(S(=O)(=O)Nc2ccc3c(c2)C(=O)N([C@H](C)CO)C[C@H](C)[C@H](CN(C)C(=O)Nc2ccc(F)cc2)OCCCC[C@@H](C)O3)cc1`, the cytotoxicity call is “inactive”.

Turning to `COc1cc(-c2coc3cc(O[C@@H]4O[C@H](CO)[C@@H](O)[C@H](O)[C@H]4O)c(OC)c(O)c3c2=O)cc(O)c1OC`, the cytotoxicity call was “inactive”.

For `C[C@@H]1CN([C@@H](C)CO)C(=O)Cc2cc(NC(=O)Nc3ccc(C(F)(F)F)cc3)ccc2O[C@@H]1CN(C)C(=O)Nc1ccc(F)cc1`, the cytotoxicity call was “active”.

Consider `CC1CN(c2c(F)c(N)c3c(=O)c(C(=O)O)cn(C4CC4)c3c2F)CC(C)N1` (stereo not drawn), for which the cytotoxicity call was “inactive”.

Turning to `C[C@H]1CN([C@@H](C)CO)C(=O)c2cc(NS(=O)(=O)c3ccc(Cl)cc3)ccc2O[C@H]1CN(C)Cc1ccc(Oc2ccccc2)cc1`, the cytotoxicity call is “inactive”.

In the case of `CO[C@H](CN(C)C(=O)C1CCOCC1)[C@@H](C)CN(C(=O)Nc1ccc(C(F)(F)F)cc1)[C@@H](C)CO`, the cytotoxicity call was “inactive”.

Turning to `C[C@H](CO)N1C[C@H](C)[C@@H](CN(C)C(=O)Nc2ccc(C(F)(F)F)cc2)Oc2ccc(NS(C)(=O)=O)cc2C1=O`, the cytotoxicity call was “inactive”.

Consider `C[C@H]1CN([C@@H](C)CO)C(=O)Cc2cc(NC(=O)Nc3ccc(F)cc3)ccc2O[C@@H]1CN(C)Cc1ccc(C(F)(F)F)cc1`, for which the cytotoxicity call is “inactive”.

Consider `C[C@@H]1CN([C@@H](C)CO)C(=O)Cc2cc(NC(=O)Nc3cccc4ccccc34)ccc2O[C@H]1CN(C)Cc1ccccc1`, for which the cytotoxicity call was “inactive”.

For the molecule `C[C@@H]1CN([C@H](C)CO)C(=O)c2cc(NC(=O)Nc3cccc4ccccc34)ccc2O[C@@H](C)CCCCO[C@@H]1CN(C)Cc1ccc(C(=O)O)cc1`, the cytotoxicity call is “inactive”.

For the molecule `O=C(NC(CO)C(O)c1ccc([N+](=O)[O-])cc1)C(Cl)Cl` (stereo not drawn), the cytotoxicity call is “active”.

Consider `O=C1NC2=C(C(=O)OC2)[C@H](c2ccccc2)N1`, for which the cytotoxicity call is “active”.

`CCNC(=O)C[C@@H]1CC[C@H](NC(=O)C2CCOCC2)[C@H](CO)O1`: the cytotoxicity call is “inactive”.

In the case of `O=C1N[C@@H](Cc2c[nH]c3ccccc23)COC(=O)[C@H](Cc2ccc(F)cc2)CCC=CC[C@H]1CC(=O)N(CCO)Cc1ccccc1`, the cytotoxicity call was “inactive”.

Turning to `Cc1noc(C)c1S(=O)(=O)Nc1ccc2c(c1)CC(=O)N([C@@H](C)CO)C[C@H](C)[C@H](CN(C)Cc1ccncc1)O2`, the cytotoxicity call is “inactive”.

`C[C@H]1CN([C@@H](C)CO)C(=O)c2cc(NC(=O)Cc3ccccc3)ccc2O[C@H]1CN(C)S(=O)(=O)c1cccs1`: the cytotoxicity call is “inactive”.

For the molecule `Cc1noc(C)c1S(=O)(=O)Nc1ccc2c(c1)C(=O)N([C@H](C)CO)C[C@@H](C)[C@H](CN(C)C(=O)Nc1ccc(F)cc1)OCCCC[C@@H](C)O2`, the cytotoxicity call was “inactive”.

For the molecule `C[C@@H]1CN([C@H](C)CO)C(=O)c2cc(NC(=O)NC3CCCCC3)ccc2O[C@H]1CN(C)Cc1ccc(C(F)(F)F)cc1`, the cytotoxicity call is “inactive”.

For the molecule `C[C@@H]1CCCCO[C@@H](CN(C)Cc2ccc(Cl)c(Cl)c2)[C@@H](C)CN([C@@H](C)CO)C(=O)c2cc(NC(=O)CCC(F)(F)F)ccc2O1`, the cytotoxicity call was “active”.

Take `COc1ccc(S(=O)(=O)N(C)C[C@@H]2OCCCC[C@H](C)Oc3ccc(NC(=O)C4CCCCC4)cc3C(=O)N([C@H](C)CO)C[C@@H]2C)cc1`: the cytotoxicity call is “inactive”.

With `C[C@@H]1CN([C@H](C)CO)C(=O)c2cc(NC(=O)CCCCCC(=O)Nc3ccccc3N)ccc2O[C@H]1CN(C)Cc1ccc(-c2ccccc2)cc1`, the cytotoxicity call was “active”.

Take `C[C@H]1CN([C@@H](C)CO)C(=O)c2cc(NS(=O)(=O)c3ccccc3)ccc2O[C@H]1CN(C)S(C)(=O)=O`: the cytotoxicity call was “inactive”.

As for `COCC(=O)N1C[C@H](C)[C@H](OC)CN(C)C(=O)c2cc(NC(=O)c3ccc(F)cc3)ccc2OC[C@@H]1C`, the cytotoxicity call is “inactive”.

As for `CCS(=O)(=O)N1CC[C@]2(CC1)CN(Cc1ccc3c(c1)OCO3)[C@H](CO)c1c2c2ccc(cc2n1C)OC`, the cytotoxicity call is “inactive”.

On to `C[C@@H]1CCCCO[C@H](CN(C)Cc2ccc(Cl)c(Cl)c2)[C@@H](C)CN([C@H](C)CO)C(=O)c2cc(NC(=O)C3CCCCC3)ccc2O1`, for which the cytotoxicity call was “inactive”.

With `C[C@H](CO)N1C[C@H](C)[C@@H](CN(C)S(=O)(=O)c2ccc(Cl)cc2)Oc2ccc(NC(=O)C3CC3)cc2C1=O`, the cytotoxicity call was “inactive”.

Regarding `O=C(NCc1nc2ccccc2[nH]1)C1=C[C@H](c2ccc(C(F)(F)F)cc2)C[C@H](OCc2ccc(CO)cc2)O1`, the cytotoxicity call was “inactive”.

For `Cc1c(CN2CCN(C(=O)[C@H](C)O)CC2)sc2c(N3CCOCC3)nc(-c3cnc(N)nc3)nc12`, the cytotoxicity call was “active”.

For `Cn1c(=O)c2c(ncn2C[C@@H](O)CO)n(C)c1=O`, the cytotoxicity call is “inactive”.

`C[C@H]1CN([C@@H](C)CO)C(=O)c2cccc(NC(=O)c3ccncc3)c2O[C@@H]1CN(C)Cc1ccc(C(=O)O)cc1`: the cytotoxicity call was “inactive”.

On to `C[C@@H]1CN([C@H](C)CO)C(=O)c2cccc(NC(=O)C3CC3)c2O[C@@H]1CN(C)C(=O)Nc1ccc2c(c1)OCO2`, for which the cytotoxicity call is “inactive”.

Take `O=C1NCc2ccccc21`: the cytotoxicity call is “inactive”.

As to `O=S(=O)(c1cccc2cnccc12)N1CCCNCC1`, the cytotoxicity call was “active”.

For the molecule `O=C(O)c1n[nH]c2c1CCCC2`, the cytotoxicity call is “inactive”.

`C[C@H]1CN([C@@H](C)CO)C(=O)Cc2cc(NS(=O)(=O)c3cn(C)cn3)ccc2O[C@@H]1CN(C)CC1CCCCC1`: the cytotoxicity call is “inactive”.

Turning to `CCS(=O)(=O)N1CC[C@]2(CC1)CN([C@H](CO)c1[nH]c3cc(ccc3c12)OC)C(=O)c1ccc(cc1)F`, the cytotoxicity call is “inactive”.

Take `C[C@H]1CN([C@@H](C)CO)C(=O)c2cccc(NC(=O)c3ccc(-c4nccs4)cc3)c2O[C@H]1CN(C)C(=O)Nc1ccc(C(F)(F)F)cc1`: the cytotoxicity call is “inactive”.

Regarding `Cc1ccc(S(=O)(=O)n2cc([C@@H]3CC(=O)N(C(=O)OCc4ccccc4)[C@@H]3C(=O)Nc3cccc4cccnc34)c3ccccc32)cc1`, the cytotoxicity call is “inactive”.

On to `O=C(/C=C/c1ccc(O)c(O)c1)O[C@@H]1C[C@@](O)(C(=O)O)C[C@@H](O)[C@@H]1O`, for which the cytotoxicity call was “active”.

On to `O=C(CCCCCNC(=O)OCCCCO[C@@H]1C[C@H](c2ccc(C(F)(F)F)cc2)C=C(C(=O)N2CCN(Cc3ccc4c(c3)OCO4)CC2)O1)NO`, for which the cytotoxicity call was “inactive”.

For the molecule `COc1ccc(S(=O)(=O)N(C)C[C@H]2OCCCC[C@H](C)Oc3ccc(NC(=O)CCC(F)(F)F)cc3C(=O)N([C@@H](C)CO)C[C@@H]2C)cc1`, the cytotoxicity call was “inactive”.

Take `Cc1cc(C(=O)Nc2cccc3c2O[C@@H](CN(C)Cc2ccc(C(=O)O)cc2)[C@@H](C)CN([C@H](C)CO)C3=O)n(C)n1`: the cytotoxicity call is “inactive”.

In the case of `O=C(C[C@@H]1CC=CCC[C@@H](Cc2ccc(F)cc2)C(=O)OC[C@@H](Cc2c[nH]c3ccccc23)NC1=O)N[C@H](CO)Cc1ccccc1`, the cytotoxicity call was “active”.

Turning to `COc1ccc(S(=O)(=O)Nc2ccc3c(c2)C(=O)N([C@@H](C)CO)C[C@@H](C)[C@@H](CN(C)Cc2ccc(C(F)(F)F)cc2)OCCCC[C@@H](C)O3)cc1`, the cytotoxicity call is “active”.

As to `N=C(N)NCCS`, the cytotoxicity call was “inactive”.

For the molecule `COc1ccc(S(=O)(=O)Nc2cccc3c2O[C@H](CN(C)C(=O)NC(C)C)[C@H](C)CN([C@@H](C)CO)C3=O)cc1`, the cytotoxicity call is “inactive”.

As to `C[C@H](CO)N1C[C@H](C)[C@H](CN(C)C(=O)Nc2ccc(C(F)(F)F)cc2)Oc2ccc(NC(=O)C3CCCCC3)cc2C1=O`, the cytotoxicity call is “inactive”.

For the molecule `C[C@H](CO)N1C[C@H](C)[C@H](CN(C)Cc2ccc(Oc3ccccc3)cc2)Oc2c(NC(=O)CCCCCC(=O)Nc3ccccc3N)cccc2C1=O`, the cytotoxicity call is “inactive”.

On to `C[C@H]1CN([C@@H](C)CO)C(=O)c2cc(NC(=O)Cc3cn(C)c4ccccc34)ccc2O[C@H]1CN(C)Cc1ccc(Cl)c(Cl)c1`, for which the cytotoxicity call was “inactive”.

Turning to `C[C@@H]1CCCCO[C@@H](CN(C)C(=O)Nc2ccc(F)cc2)[C@@H](C)CN([C@H](C)CO)C(=O)c2cc(NC(=O)Cc3ccccc3)ccc2O1`, the cytotoxicity call was “inactive”.

As for `CCCCCCCCNC[C@@H](O)[C@H](O)[C@@H](O)[C@@H](O)CO`, the cytotoxicity call was “inactive”.

As to `Cc1[nH]c(=O)[nH]c(=O)c1S(=O)(=O)N1CCC[C@H](C(=O)NCc2ccc3c(c2)OCO3)C1`, the cytotoxicity call is “inactive”.

Regarding `COc1ccc(NC(=O)N(C)C[C@H]2OCCCC[C@@H](C)Oc3ccc(NS(=O)(=O)c4c(C)noc4C)cc3C(=O)N([C@H](C)CO)C[C@@H]2C)cc1`, the cytotoxicity call is “inactive”.

`CC(C)NC(=O)N(C)C[C@H]1Oc2ccc(NC(=O)CCN3CCOCC3)cc2CC(=O)N([C@@H](C)CO)C[C@H]1C`: the cytotoxicity call is “inactive”.

As to `C[C@H]1CN([C@@H](C)CO)S(=O)(=O)c2ccc(-c3cccnc3)cc2O[C@H]1CN(C)C(=O)c1ccc2c(c1)OCO2`, the cytotoxicity call was “inactive”.

As to `C[C@H](NC(=O)C[C@H]1C[C@@H]2c3cc(NC(=O)Nc4ccc(C(F)(F)F)cc4)ccc3O[C@@H]2[C@@H](CO)O1)c1ccccc1`, the cytotoxicity call was “inactive”.

Consider `C[C@H](CO)N1C[C@H](C)[C@H](CN(C)S(=O)(=O)c2cccc(F)c2)Oc2ncc(C#CC3CCCC3)cc2C1=O`, for which the cytotoxicity call is “inactive”.

In the case of `COc1ccc(NC(=O)Nc2cccc3c2O[C@H](CN(C)Cc2ccc(C(F)(F)F)cc2)[C@H](C)CN([C@@H](C)CO)C3=O)cc1`, the cytotoxicity call is “inactive”.

Take `COc1ccc(CN(C)C[C@H]2OCCCC[C@H](C)Oc3ccc(NS(=O)(=O)c4ccc(F)cc4)cc3C(=O)N([C@@H](C)CO)C[C@H]2C)cc1`: the cytotoxicity call is “active”.
